Source: PubChem (National Center for Advancing Translational Sciences (NCATS))
TDP43 rescue: qHTS of TDP-43 Inhibitors; TDP-43 expressing yeast growth rescue, BacTiter-Glo, 24 h; Potency, µM (doses to about 46.1 µM), inactives show top-dose growth rescue (activation), most hits filed as activators; 410,000 compounds, 1.8% hits; AID 652104, 2013; further: % of control where 0% means no effect; nearly all actives have a fitted effect of over 50% in size
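Galactose-induced TDP-43 yeast, OD600=0.02, compound pinned; 24 hr, 30 deg C; BacTiter-Glo luminescence for growth. Inhibitors of TDP-43 toxicity read as activators.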
FUS yeast rescue: qHTS for Suppressors of FUS Proteinopathy: Primary screen using FUS-linked yeast assay | S. cerevisiae FUS-expressing, growth rescue, OD600, 24 h | Potency, µM (titrated, usually from 76.6 µM), most hits filed as activators | 390,000 compounds, 0.24% hits | AID 1347120, 2019;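 further: plate controls were DMSO vehicle for no effect and reference control for full effect; nearly all actives have a fitted effect of over 55% in size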
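Restored growth of FUS-toxic S. cerevisiae, read as 600 nm absorbance after 24 h at 30C in galactose medium (starting OD 0.005). Controls CP55940 and DMSO.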
Abeta rescue: qHTS for compounds that reverse cellular toxicity of Amyloid beta (A-beta) peptide in yeast: Primary Screen; yeast expressing A-beta42, growth rescue, OD600, 48 h; response scale: 0% DMSO, 100% iron-clioquinol control; Potency, µM (top dose mostly 46.1 µM), usual class: activators; 410,000 compounds, 0.063% hits; AID 1347071, 2019; further: nearly all actives have a fitted effect of over 55% in size
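Yeast growth medium received pinned compounds, then yeast cells expressing toxic A-beta were added; plates incubated at 30 C for 48 hr. Growth read as absorbance at 600 nm, normalized to DMSO and equimolar FeCl3 plus clioquinol controls.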
aSyn yeast inh: qHTS of alpha-syn Inhibitors; 370,000 compounds, 0.14% hits; Yeast expressing alpha-synuclein, growth rescue, BacTiter-Glo, 24 h; Potency, µM (doses to about 46.1 µM), for the others: at the top dose growth rescue (activation), actives largely listed as activators; AID 652106, 2013; further: % of control where 0% means no effect; nearly all actives have a fitted effect of over 65% in size
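Readout is rescue of growth in alpha-synuclein-expressing yeast, so inhibitors of toxicity appear as activators. Growth after 24 hr at 30 deg C in galactose medium is quantified by luminescence.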
* marks the source's active call; other numbers are inactive results; i = inactive; u = inconclusive; x = no result shown; [ ] = another dose, or the depositor's remark. An excerpt weighted towards active compounds, which were near 2.1% of everything screened. The call rests on the fitted dose curve; in most records, active means well fitted curve in the direction sought with a large enough effect; inconclusive means small, poorly fitted or top-dose-only effect, or another doubt; inactive means no such curve, though single readings can be large; an effect the other way counts as inactive or inconclusive. Potency means the concentration at half of the fitted maximal effect.

SMILES	TDP43 rescue	FUS yeast rescue	Abeta rescue	aSyn yeast inh
COC(=O)[C@H]1C[C@@]2(N3CCCCC3)c3ccccc3N(C(=O)OC(C)(C)C)[C@H]2N1C(=O)OC(C)(C)C	x	i	x	x
CCOC(=O)CC[C@@H]1CC[C@]2(CCCN(C(=O)c3ccc4ccccc4n3)C2)O1	x	i	x	x
O=C(O)c1cc2ccccc2[nH]1	22.7%	i	i	9.9%
O=C(O)c1ccc(N/N=C/c2cn(Cc3ccc(F)cc3)c3ccccc23)cc1	u	i	i	-15.0%
ON=C(CCc1ccccc1)c1ccccc1	15.8µM*	i	i	12.2%
O=C(O)c1ccc(NCc2ccncc2)cc1	-32.5%	i	i	-6.6%
C[C@]12CC[C@@H]3c4ccc(OC(=O)c5ccccc5)cc4CC[C@H]3[C@@H]1CC[C@@H]2O	17.7%	i	i	5.5%
O=C(CS(=O)(=O)c1cccc2nsnc12)N1CCN(c2cccc(C(F)(F)F)c2)CC1	20µM*	i	i	14.5%
CCn1c2ccccc2c2cc(/C=N/NC(=O)c3ccccc3)ccc21	11.2µM*	u	i	5.3%
O=C(Nc1nnc(-c2cccs2)o1)c1cccc(F)c1	12.6µM*	i	11.2µM*	28.6%
CC(C)=CC([C@]12C[C@H](CO)N[C@@H]1Nc1ccccc12)S(=O)(=O)c1ccccc1 (some centres not stated)	x	i	x	x
COC(=O)c1ccccc1NC(=O)c1cnn2c1NC(=C1CC1)C=C2C(F)F	x	x	x	-12.5%
COc1ccc2c(c1OC)C(=O)N1N=C(c3ccc(Br)cc3)CC21 (configuration not stated)	20µM*	i	i	0.3%
O=S(=O)(NCCc1csc(-c2cccc(F)c2)n1)c1cc(F)ccc1F	2.51µM*	i	u	x
C=CCC[C@@H](CCCCC)OC(=O)/C=C/[C@H](O)[C@@H](O)C[C@H](O)CC=C	27.9%	u	i	20µM*
Cc1ccc(C)c(C(=O)COC(=O)c2n[nH]c3ccccc23)c1	20µM*	i	i	u
COC(=O)Oc1ccc(/C=C/C(=O)OC(C)C)cc1OC(=O)OC	14.1µM*	i	i	-12.5%
CCN(CC)c1ncnc2c1sc1nc(C)cc(C)c12	22.4µM*	i	i	0.0%
O=C(Nc1ccccc1C(=O)OCc1cc(=O)n2ccsc2n1)c1cccc(F)c1	8.0%	i	i	x
Cc1c(C(=O)NCc2ccccc2Cl)sc2nc3n(c(=O)c12)CCCCC3	35.5µM*	u	i	x
Cc1ccc(S(=O)(=O)NOCc2ccccc2)cc1	-16.1%	i	i	17.8µM*
O=C(CSc1nc2ccccc2c2c1CCCC2)N1CCOCC1	10µM*	i	i	u
COc1ccc(C(C(=O)N(C)C2CCCC2)N(Cc2ccc(F)cc2)C(=O)c2cc(C)[nH]n2)cc1OC (configuration not stated)	x	i	x	x
CC(C)C[C@H](NC(C)(C)C(=O)NC1CCCCC1)C(=O)NCCc1c[nH]c2ccccc12	x	i	x	x
Cc1onc(-c2ccccc2)c1-c1ccnn1C(=O)NC(C)C	11.2µM*	i	i	-11.6%
SMILES	TDP43 rescue	FUS yeast rescue	Abeta rescue	aSyn yeast inh
C#CCOCCOCCOCCNc1nc(N2CCN(C(=O)CCCCCCCCCCNC(=O)[C@H]([C@@H](C)CC)n3cc(CCCCN=C(N)N)nn3)CC2)nc(N2CCN(C(=O)CCCCCCCCCCNC(=O)[C@H](CCCCN)n3cc(C)nn3)CC2)n1	-79.0%	11.2µM*	i	-49.0%
O=C(COCc1cc(-c2cccs2)on1)N1CCN(c2ccc(F)cc2)CC1	15.8µM*	i	i	x
CNC(=O)C[C@@H]1CC[C@@H]2[C@H](COc3ccc(NC(=O)c4cccc(F)c4)cc3C(=O)N2C)O1	x	i	x	x
CCn1cc(C(=O)NCCc2ccccc2C)c(=O)c2ccc(C)nc21	0.0%	i	i	0.2%
CCOC(=O)N1CCN(C(=O)CN(C2CCCCC2)S(=O)(=O)c2ccc(C)cc2)CC1	u	i	i	3.6%
COC(=O)c1sccc1NC(=O)Nc1ccc(C)cc1	u	i	i	-43.4%
CCN1C(=O)C(CC(=O)Nc2ccc(F)cc2)N(Cc2ccco2)C1=S (configuration not stated)	18.2%	i	i	3.4%
CCCS(=O)(=O)NCCc1cc2c(C)ccc(C)c2[nH]c1=O	4.47µM*	i	i	2.2%
CC(C)(C)c1ccc(OCCSc2nc(-c3cccs3)nc3cc(=O)[nH]n23)cc1	2.9%	i	i	x
Cc1ccc2c(c1)C1CS(=O)(=O)N(C3CCCC3)C(=O)N1C2 (configuration not stated)	x	i	x	x
CCCCCOc1c(Cl)cc(C(=O)N(Cc2ccc(C)o2)C2CCS(=O)(=O)C2)cc1Cl (configuration not stated)	4.8%	35.5µM*	i	x
COc1ccc(CC(=O)Nc2ccc(F)c(S(=O)(=O)N3CCOCC3)c2)cc1	4.5%	i	i	-0.2%
Cc1cc2cc(C(c3nnnn3Cc3ccco3)N3CCc4ccccc4C3)c(=O)[nH]c2cc1C (configuration not stated)	-16.7%	14.1µM*	i	2.7%
CCc1ccc(S(=O)(=O)NCc2cccn2Cc2cccc(C)c2)cc1	-0.6%	i	i	x
Nc1c2c(=O)oc(-c3ccccc3)cc2nn1-c1ccccc1	14.1µM*	i	i	25.5%
Cc1nn(-c2ccccc2)c2sc(C(=O)NC3CCCC3)cc12	x	i	x	x
O=C(CN1CCc2onc(-c3cccc(-n4cc(CO)nn4)c3)c2C1=O)N1CCOCC1	x	i	x	x
Cc1ccc(C2=CC(c3ccc(C)cc3)n3ncnc3N2)cc1 (configuration not stated)	15.8µM*	i	u	u
Clc1ccc2nnnc(-c3ccccc3)c2c1	3.16µM*	i	i	14.1%
S=C(NCCSCc1ccccc1Cl)Nc1ccccc1	12.6µM*	i	i	16.9%
Fc1cccc(NC(=S)N2CCc3ccccc32)c1	14.1µM*	i	u	1.4%
O=C(N/N=C/c1ccc([N+](=O)[O-])cc1)c1cccs1	3.6%	i	i	-1.6%
CC(C)[C@H](NC(=O)OC(C)(C)C)C(=O)N1CCC(Oc2cccnc2)CC1	x	i	x	x
COc1ccc(-n2ncc3c(N4CCC(C)CC4)ncnc32)cc1	14.1µM*	i	i	-8.2%
O=C(CSC1=NNC(c2ccccn2)S1)Nc1cccc(Cl)c1 (configuration not stated)	u	i	15.8µM*	8.91µM*
CCCC[C@H]1C2CC(OC(=O)Nc3ccc(Cl)cc3)C(C2)[C@H]2CCCCN21 (some centres not stated)	x	i	x	x
COc1ccc(C(=O)/C=C2/C(=O)Nc3ccccc32)cc1OC	-1.9%	u	i	1.6%
O=C(NC(=S)Nc1ccc(S(=O)(=O)NC2CCCCC2)cc1)c1cccs1	22.4µM*	u	u	u
COc1cccc(/C=C/c2nccc3ccccc23)c1OC	x	x	x	-13.3%
